Data: PubChem BioAssay (NCI)
Compounds without any hit were thinned out: in the full panel of roughly 83,000, 20% have a hit.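 Single-concentration screen, 48 h exposure, 96-well plates. Endpoint: percent growth. Below 10 = active.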 Unmarked numbers belong to inactive results. Active and inactive are the calls of the source.

Columns and labels:
Assay in all cases: NCI-60 one-dose screen, 48 h (100 = growth as untreated, 0 = no growth, -100 = all killed)
Details in all cases: 10 µM unless noted
DU-145 prostate = tested on: DU-145 prostate
K-562 leukemia = tested on: K-562 leukemia
MALME-3M melanoma = tested on: MALME-3M melanoma
MDA-MB-231 breast = tested on: MDA-MB-231 breast
SF-268 CNS = tested on: SF-268 CNS
SF-295 CNS = tested on: SF-295 CNS
SF-539 CNS = tested on: SF-539 CNS
UACC-257 melanoma = tested on: UACC-257 melanoma
M14 melanoma = tested on: M14 melanoma
HCT-15 colon = tested on: HCT-15 colon
HT29 colon = tested on: HT29 colon
SNB-75 CNS = tested on: SNB-75 CNS
SNB-19 CNS = tested on: SNB-19 CNS
U251 CNS = tested on: U251 CNS
PC-3 prostate = tested on: PC-3 prostate
SK-MEL-5 melanoma = tested on: SK-MEL-5 melanoma
UACC-62 melanoma = tested on: UACC-62 melanoma
LOX IMVI melanoma = tested on: LOX IMVI melanoma
SK-MEL-28 melanoma = tested on: SK-MEL-28 melanoma

| Compound | growth (DU-145 prostate) | growth (K-562 leukemia) | growth (MALME-3M melanoma) | growth (MDA-MB-231 breast) | growth (SF-268 CNS) | growth (SF-295 CNS) | growth (SF-539 CNS) | growth (UACC-257 melanoma) | growth (M14 melanoma) | growth (HCT-15 colon) | growth (HT29 colon) | growth (SNB-75 CNS) | growth (SNB-19 CNS) | growth (U251 CNS) | growth (PC-3 prostate) | growth (SK-MEL-5 melanoma) | growth (UACC-62 melanoma) | growth (LOX IMVI melanoma) | growth (SK-MEL-28 melanoma) |
| --- | --- | --- | --- | --- | --- | --- | --- | --- | --- | --- | --- | --- | --- | --- | --- | --- | --- | --- | --- |
| COc1ccc(-c2c(-c3ccccc3)noc2N)cc1OC | 104% | 95% | 102% | 120% | 107% | 103% | 115% | 88.3% | 98.4% | 100% | 101% | 101% | 109% | 98% | 98.8% | 97.3% | 95% | 105% | 112% |
| ClCC1(Cn2cnc3c(Cl)nc(Cl)nc32)COC1 | 67.8% | 64.7% | 102% | 80.4% | 78% | 88.8% | 103% | 75.8% | 62.6% | 45.9% | 76.8% | 85.4% | 88.8% | 89.2% | 66.3% | 98.4% | 91.6% | 45.2% | 89.9% |
| Cc1cccc(C)c1-c1cc(Cc2ccc(Cl)cc2)c(=O)[nH]n1 | 105% | 89.5% | 111% | 94.3% | 93.6% | 104% | 111% | 42.3% | 114% | 107% | 105% | 90.5% | 80.9% | 101% | 97.2% | 98.8% | 93.7% | 93.4% | 108% |
| CC(=O)O[C@H]1CC[C@@]2(C)[C@@H](CC[C@@H]3[C@@H]2CC[C@@]2(C)[C@H]3CC[C@]2(O)C(C)=O)C1 | 115% | 100% | 99.5% | 100% | 106% | 94.4% | 100% | 109% | 99.3% | 102% | 107% | 94.9% | 102% | 94% | 95.7% | 94% | 91% | 99.2% | 103% |
| O=C1Nc2c(ccc(Cl)c2Cl)/C1=C/c1ccc(F)cc1 | 113% | 85% | 105% | 83.6% | 88.8% | 109% | 94.8% | 97.9% | 93.9% | 80.6% | 91% | 76.1% | 73.5% | 92.8% | 79.3% | 86.8% | 79.6% | 81.2% | 115% |
| C/C(=C(/c1ccccc1)c1ccc(OCC(O)CNCCN2CCOCC2)cc1)c1ccccc1 (centres undefined) | 67.8% | 2.44% (active) | -71.2% (active) | 29.4% | 78.5% | 71.2% | 72.8% | -27.5% (active) | 92.6% | 4.47% (active) | 3.2% (active) | 65.8% | 91.2% | 32.6% | 65.4% | 29% | 62.8% | 18.7% | -86.2% (active) |
| COc1cc(NCCCN(CC(C)C)C2CCCC2)c2ncccc2c1 | 83.4% | 39.2% | 92.1% | 74.8% | 87.5% | 87.4% | 88.8% | 89.4% | 85.7% | 63.6% | 71.8% | 71% | 84.6% | 76.6% | 59.4% | 72.2% | 73.6% | 58.7% | 71.2% |
| O=c1nc2n(nc1/C=C/c1ccco1)CC(c1ccc(Cl)cc1)=NN2 | 115% | 53.6% | 92% | 117% | 109% | 97.9% | 104% | 104% | 104% | 135% | 109% | 91.6% | 96.5% | 115% | 97.6% | 99.9% | 97.6% | 113% | 120% |
| COc1ccncc1C#Cc1cncc(C(=O)Nc2ccc(CN3CCN(C)CC3)c(C(F)(F)F)c2)c1 | 35.4% | 5.84% (active) | -28% (active) | 9.91% (active) | 39.8% | 49.7% | 1.56% (active) | 46.5% | -3.19% (active) | 16.9% | 15.2% | 65.7% | 70.1% | 62% | 42.4% | 34.2% | 26.4% | -6.87% (active) | 18.2% |
| CCCCCCCCCCCCCCCCCCOc1ccccc1N | 62% | 86.6% | 102% | 24.7% | 56.6% | 54.3% | 20.5% | 55.4% | 72.9% | 85.6% | 92.5% | 82.8% | 87.1% | 50.3% | 21.3% | 98.2% | 88.5% | 38.6% | 96.9% |
| COc1cc2nc(Cc3ccc(C)cc3)[nH]c(=O)c2cc1OC | 100% | 94.3% | 277% | 98.8% | 105% | 121% | 104% | 105% | 113% | 104% | 107% | 95.6% | 97.9% | 117% | 101% | 109% | 95.1% | 105% | 96.6% |
| COc1ccc(-c2nc(SCCC(C)C)nc(N/N=C(/C)c3ccc(C)cc3)c2C#N)cc1 | 104% | 94.6% | 103% | 71% | 93.2% | 97.7% | 86.9% | 98% | 90.4% | 92.9% | 112% | 84% | 86.8% | 103% | 85.8% | 94.3% | 87.4% | 91% | 103% |
| CC(=O)N1N=C(c2cccc(Nc3ccncc3)c2)CC1c1ccccc1 (centres undefined) | 99.5% | 11.8% | 76.7% | 83.9% | 91% | 87.5% | 80.9% | 92.6% | -76.2% (active) | 82.8% | 33.2% | 53.3% | 91.8% | 72.9% | 75.9% | 82% | 86.7% | 90.9% | 86.5% |
| CN1CCN(c2ccc(NC3=C(Cl)C(=O)c4ncccc4C3=O)cc2C#N)CC1 | 86.9% | 2.83% (active) | -69.4% (active) | -4.9% (active) | 85.3% | 115% | 91.6% | -46.5% (active) | 54% | 48.2% | 103% | 81.1% | 96.8% | 56.1% | 60.6% | 97.5% | 83.4% | -61.6% (active) | -50.9% (active) |
| C[C@]12CCc3nc(Nc4cccc(O)c4)sc3C1=CC[C@@H]1[C@@H]2CC[C@]2(C)/C(=N\NC(N)=S)CC[C@@H]12 | 8.45% (active) | 3.19% (active) | 39% | 26.2% | 37.6% | -34% (active) | -48% (active) | 74% | 31.1% | -29% (active) | 3.21% (active) | 1.36% (active) | 57.9% | 11.9% | 20.1% | 36.7% | 73.1% | -73.8% (active) | 9.46% (active) |
| COc1cc(/C=C2\C(=O)N(Cc3ccc(Cl)cc3)c3ccccc32)cc(OC)c1OC | -39.1% (active) | 8.83% (active) | 65.5% | 23.3% | 10.9% | 40.9% | 23.3% | 21.9% | 37.7% | -37.7% (active) | 8.97% (active) | 12.5% | 50.3% | 3.6% (active) | 38.6% | 41.6% | 22.2% | -57.1% (active) | -42.6% (active) |
